Source: PubChem BioAssay (NCI)
About 79,000 compounds went through this panel and 15% of them were active in at least one assay; those are over-represented in the sample as a whole. Unmarked numbers belong to inactive results. Activity calls are given as the source filed them. Rule as the data show it: active = growth inhibition above about 70%; inactive = the rest.

Tests used:
[1] = NCI Yeast Anticancer Drug Screen. Data for the rad50 strain (AID 155);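 also: 0% = growth of vehicle-only cultures of the same strain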; conditions: S. cerevisiae rad50 strain growth inhibition, stronger effect = higher value
In short: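 Readout: growth inhibition relative to vehicle-treated cultures. Compound exposure was carried out in a genetically defined yeast strain deficient in DNA damage repair.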

[2] = NCI Yeast Anticancer Drug Screen. Data for the mec2-1 strain (AID 157); conditions: S. cerevisiae mec2-1 strain, stronger effect = higher value
In short: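 Mutant yeast (mec2-1) grown with compound; growth inhibition relative to vehicle control reported.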

[3] = NCI Yeast Anticancer Drug Screen. Data for the sgs1 mgt1 strain (AID 161);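 also: 0% = growth of cultures given vehicle only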; conditions: S. cerevisiae sgs1 mgt1 strain, stronger effect = higher value
In short: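 Percent growth inhibition was derived by comparing compound-exposed mutant yeast with vehicle-exposed cultures. The strain carries alterations in DNA damage repair.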

[4] = NCI Yeast Anticancer Drug Screen. Data for the cln2 rad14 strain (AID 165);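 also: 0% = growth equal to vehicle treated cultures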; conditions: S. cerevisiae cln2 rad14 strain, stronger effect = higher value
In short: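 Readout is yeast growth inhibition versus vehicle-treated controls, using a strain with cln2 and rad14 alterations exposed to compound.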

[5] = NCI Yeast Anticancer Drug Screen. Data for the bub3 strain (AID 167); conditions: S. cerevisiae bub3 mutant strain, stronger effect = higher value
In short: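 Readout: yeast growth inhibition, expressed relative to vehicle-only wells. The test organism is a mutant strain from a panel with lesions in DNA repair or checkpoint genes.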

[6] = NCI Yeast Anticancer Drug Screen. Data for the mlh1 rad18 strain (AID 175); conditions: S. cerevisiae mlh1 rad18 strain growth inhibition, stronger effect = higher value
In short: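 Genetically defined yeast (DNA repair-deficient) exposed to compounds; growth inhibition determined relative to vehicle.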

[7] = at 5.0 µM (retest, dose inferred, filed as 0.5)
[8] = at 50.0 µM (retest, dose inferred, filed as 5.0)

Row | SMILES | growth inhibition [1, 7] | growth inhibition [1, 8] | growth inhibition ([1]; at 50.0 µM) | growth inhibition [2, 7] | growth inhibition [2, 8] | growth inhibition ([2]; at 50.0 µM) | growth inhibition [3, 7] | growth inhibition [3, 8] | growth inhibition ([3]; at 50.0 µM) | growth inhibition [4, 7] [%] | growth inhibition [4, 8] | growth inhibition ([4]; at 50.0 µM) | growth inhibition [5, 7] | growth inhibition [5, 8] | growth inhibition ([5]; at 50.0 µM) | growth inhibition [6, 7] | growth inhibition [6, 8] | growth inhibition ([6]; at 50.0 µM)
1 | COc1cc(/C=C/c2ccnc3ccccc23)cc(OC)c1OC | 30% | 59% | 43.4% | 34% | 68% | 79.3% (active) | 14% | 93% (active) | 88.2% (active) | 25 | 45% | 65.3% | 43% | 92% (active) | 72.6% (active) | 45% | 81% (active) | 22.2%
2 | Cc1cc2nc(CC(=O)c3ccncc3)c(=O)[nH]c2cc1C | -28% | 9% | 6.65% | 8% | -11% | 11.7% | 1% | 17% | 21.6% | -9 | 33% | 30.1% | -5% | 24% | 7.45% | -18% | 21% | 73.1% (active)
3 | COc1ccc2nc3cc([N+](=O)[O-])ccc3c(NNc3ccccc3)c2c1 | -2% | -5% | 62.2% | 5% | -4% | 1.7% | -2% | -13% | 49.1% | 3 | -12% | 29.7% | 3% | 6% | 5% | 0% | -11% | 60.8%
4 | COc1cc(/C=C/C(=O)CC(=O)/C=C/c2ccc(O)c(OC)c2)ccc1O | 55% | 95% (active) | 83.8% (active) | 74% (active) | 93% (active) | 87.1% (active) | 20% | 89% (active) | 88% (active) | 15 | 88% (active) | 84.3% (active) | 27% | 80% (active) | 83.7% (active) | 55% | 91% (active) | 85.5% (active)
5 | CCOc1ccc(Nc2nc3c(s2)C(=O)c2ccccc2C3=O)cc1 | 78% (active) | 99% (active) | 90.7% (active) | 99% (active) | 99% (active) | 92.1% (active) | 90% (active) | 99% (active) | 92.7% (active) | 58 | 98% (active) | 90.8% (active) | 98% (active) | 99% (active) | 92.5% (active) | 89% (active) | 98% (active) | 91.8% (active)
6 | Cc1ccc(/C=C2\CNC/C(=C\c3ccc(C)cc3)C2=O)cc1 | 68% | 96% (active) | 86% (active) | 54% | 98% (active) | 86.4% (active) | 76% (active) | 98% (active) | 90.5% (active) | 55 | 91% (active) | 77.2% (active) | 75% (active) | 97% (active) | 87.2% (active) | 78% (active) | 97% (active) | 83.8% (active)
7 | CCCOC(=O)c1nc(N(CC2CCCCC2)C(=O)NC)sc1/N=C/c1ccccc1 | 67% | 86% (active) | 5.15% | 62% | 90% (active) | -18.9% | 45% | 91% (active) | 4.25% | 68 | 88% (active) | 37.9% | 77% (active) | 92% (active) | 10.8% | 73% (active) | 92% (active) | -10.2%
8 | O=[N+]([O-])c1ccc(C2N(Cc3ccc(Cl)cc3)CCN2Cc2ccc(Cl)cc2)cc1 | 58% | 94% (active) | 82.2% (active) | 48% | 97% (active) | 56.5% | 79% (active) | 100% (active) | 85.8% (active) | 51 | 95% (active) | 64.5% | 78% (active) | 99% (active) | 87.6% (active) | 79% (active) | 98% (active) | 79.8% (active)
9 | CCCCCC[C@@H](O)C/C=C\CCCCCCCC(=O)OCCOC | -4% | 2% | 24.9% | -3% | 26% | 5.4% | -6% | 24% | 4.2% | 2 | -4% | 77.2% (active) | -5% | 86% (active) | 12.6% | 0% | 13% | 34.1%
